For eight compounds, growth results are on record in PubChem BioAssay (NCI).

Among the test systems are HCT-15 colon; HT29 colon; SNB-75 CNS; SNB-19 CNS; U251 CNS; PC-3 prostate; SK-MEL-5 melanoma; UACC-62 melanoma; LOX IMVI melanoma; SK-MEL-28 melanoma; SK-MEL-2 melanoma; EKVX NSCLC; SN12C renal; UO-31 renal; TK-10 renal; ACHN renal; CAKI-1 renal; A498 renal; CCRF-CEM leukemia; MOLT-4 leukemia.
Common to all, as to test: NCI-60 one-dose screen, 48 h (100 = growth as untreated, 0 = no growth, -100 = all killed)
Common to all, as to details: 10 µM unless noted

Compounds without any hit were thinned out: in the full panel of roughly 83,000, 20% have a hit.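 Each cell line was grown in a 96-well plate and treated with one concentration of compound for 48 hours. Values below 10 were considered active.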 Unmarked numbers belong to inactive results. The source made the active and inactive calls.

With `Cc1cc(C)c2c(c1)N(C)c1ncnc(-n3cnc4cc(C)ccc43)c1CC2C` (stereo not given), the growth was 23.4% in the assay on HCT-15 colon; 0.933% (active) with HT29 colon; 29.1% in the assay on SNB-75 CNS; 35.7% with SNB-19 CNS; 14.6% in the assay on U251 CNS; 20.9% with PC-3 prostate. Besides, the growth is 8.49% (active) in the assay with SK-MEL-5 melanoma; 30.7% in the assay on UACC-62 melanoma; 46.5% with LOX IMVI melanoma; 62.9% in the assay on SK-MEL-28 melanoma; 16.7% in the assay on SK-MEL-2 melanoma; 39% in the assay with EKVX NSCLC. The growth in the assay on SN12C renal is 43.1%; in the assay on UO-31 renal, 33.1%; in the assay with TK-10 renal it was 40%; in the assay on ACHN renal, 49.6%; in the assay with CAKI-1 renal, 32.8%; in the assay on A498 renal, 6.61% (active). Besides, the results for the growth in the assay on CCRF-CEM leukemia and in the assay with MOLT-4 leukemia were 0.648% (active) and 12.7%, respectively.
For `CCc1ncnc2c1ccn2C(C)c1ccc(OC)c(F)c1` (stereo not given), the growth in the assay on HCT-15 colon was 39.2%; in the assay with HT29 colon, 14%; in the assay on SNB-75 CNS, 35.8%; with SNB-19 CNS it was 53.2%; in the assay on U251 CNS it was 35.3%; in the assay with PC-3 prostate, 53.8%. Moreover, the growth in the assay on SK-MEL-5 melanoma was 33%; with UACC-62 melanoma, 39.8%; in the assay on LOX IMVI melanoma, 45.3%; in the assay with SK-MEL-28 melanoma, 66.5%; with SK-MEL-2 melanoma it was 34.3%; with EKVX NSCLC it was 51.9%. Moreover, the growth in the assay with SN12C renal was 67%; in the assay with UO-31 renal, 60.1%; in the assay on TK-10 renal, 58.8%; in the assay with ACHN renal it was 75.4%; in the assay on CAKI-1 renal, 40.5%; in the assay on A498 renal it was 46.3%. Also, the growth in the assay with CCRF-CEM leukemia is 42.4%; in the assay on MOLT-4 leukemia it was 32.7%.
For the compound `COc1ccc(/C=C/C(=O)c2cccc(OCCCCOc3cccc(C(=O)/C=C/c4ccc(OC)c(OC)c4)c3)c2)cc1OC`, the growth is 80.9% with HCT-15 colon; 92% with HT29 colon; 67.8% in the assay with SNB-75 CNS; 81.6% in the assay with SNB-19 CNS; 84.8% with U251 CNS; 67% in the assay on PC-3 prostate. Further, the growth in the assay on SK-MEL-5 melanoma was 9.83% (active); in the assay on UACC-62 melanoma it was 57.7%; in the assay on LOX IMVI melanoma, 61.7%; in the assay with SK-MEL-28 melanoma, 86%; in the assay on SK-MEL-2 melanoma, 81.2%; with EKVX NSCLC, 55%. Moreover, the growth with SN12C renal is 79.9%; with UO-31 renal, 62%; in the assay on TK-10 renal, 114%; in the assay on ACHN renal it was 77.8%; in the assay with CAKI-1 renal it was 74.2%; in the assay with A498 renal, 79.9%. Besides, the results for the growth in the assay with CCRF-CEM leukemia and with MOLT-4 leukemia were 62.7% and 62.8%, respectively.
Consider `Cc1ccc(C)n1-c1ccccc1-n1c(C)ccc1C`, for which the growth in the assay on HCT-15 colon was 115%; in the assay on HT29 colon it was 103%; in the assay on SNB-75 CNS it was 87.2%; in the assay on SNB-19 CNS, 108%; with U251 CNS, 102%; in the assay with PC-3 prostate, 98.7%. The growth is 104% in the assay on SK-MEL-5 melanoma; 87.5% in the assay with UACC-62 melanoma; 90.9% with LOX IMVI melanoma; 93.6% with SK-MEL-28 melanoma; 108% in the assay with SK-MEL-2 melanoma; 92.5% with EKVX NSCLC. The growth is 93.5% in the assay on SN12C renal; 98.1% in the assay on UO-31 renal; 128% in the assay with TK-10 renal; 102% in the assay on ACHN renal; 71.7% with CAKI-1 renal; 97.9% in the assay with A498 renal. For the same compound, the growth with CCRF-CEM leukemia is 124%; with MOLT-4 leukemia, 78.7%.
As to `O=C1c2ccccc2-c2c1c1c(=O)[nH]c3ccccc3c1n2Cc1ccccc1`, the growth was 84.5% with HCT-15 colon; 75.6% in the assay with HT29 colon; 70.8% in the assay with SNB-75 CNS; 68.7% in the assay on SNB-19 CNS; 68.6% with U251 CNS; 74% in the assay with PC-3 prostate. Further, the growth in the assay on SK-MEL-5 melanoma is 60.6%; in the assay with UACC-62 melanoma it was 53.8%; in the assay with LOX IMVI melanoma, 82.7%; in the assay with SK-MEL-28 melanoma it was 85.7%; in the assay with SK-MEL-2 melanoma, 75.2%; with EKVX NSCLC, 51.9%. For the same compound, the growth in the assay with SN12C renal is 69.9%; with UO-31 renal it was 78.3%; in the assay with TK-10 renal, 75.7%; in the assay with ACHN renal it was 46.6%; with CAKI-1 renal, 2.5% (active); in the assay on A498 renal, 0.459% (active). For the same compound, the growth is 87.4% with CCRF-CEM leukemia and 64.9% with MOLT-4 leukemia.
As to `COC1=CC(c2ccc[nH]2)=N/C1=C\c1[nH]c(C)c(C)c1CCC(=O)OCc1ccccc1`, the growth is -32.2% (active) in the assay with HCT-15 colon; 5.68% (active) in the assay with HT29 colon; -2.99% (active) with SNB-75 CNS; 21% in the assay with SNB-19 CNS; -40.4% (active) with U251 CNS; -27.2% (active) in the assay with PC-3 prostate. Besides, the growth with SK-MEL-5 melanoma is -89.2% (active); in the assay with UACC-62 melanoma, -54.7% (active); in the assay with LOX IMVI melanoma it was -62.9% (active); in the assay on SK-MEL-28 melanoma it was -32.6% (active); in the assay with SK-MEL-2 melanoma it was -28.9% (active); in the assay on EKVX NSCLC, -22.1% (active). Besides, the growth in the assay on SN12C renal was -30% (active); in the assay on UO-31 renal, -77.1% (active); with TK-10 renal, -0.0887% (active); in the assay on ACHN renal, -39.5% (active); with CAKI-1 renal, -23.5% (active); in the assay with A498 renal, -19.8% (active). Besides, the growth with CCRF-CEM leukemia was 0.65% (active); with MOLT-4 leukemia it was -23.7% (active).
Take `CCCCCCCCCc1ccc(OCCOCCOCCOCCOCCOCCOCCOCCOCCO)cc1`: the growth in the assay with HCT-15 colon was 10.4%; in the assay with HT29 colon, 15.2%; in the assay with SNB-75 CNS it was 36.6%; in the assay on SNB-19 CNS, 28.6%; in the assay with U251 CNS it was 16.4%; in the assay with PC-3 prostate it was 9.37% (active). Besides, the growth in the assay on SK-MEL-5 melanoma is -77.3% (active); in the assay with UACC-62 melanoma, 11.7%; with LOX IMVI melanoma, 7.91% (active); in the assay on SK-MEL-28 melanoma, 34.4%; with SK-MEL-2 melanoma it was 7.03% (active); in the assay on EKVX NSCLC it was 15.5%. Besides, the growth is 13% with SN12C renal; 12.8% with UO-31 renal; 23.1% with TK-10 renal; 18.9% with ACHN renal; 13.6% in the assay on CAKI-1 renal; -5.27% (active) in the assay on A498 renal. The growth with CCRF-CEM leukemia was -22.2% (active); with MOLT-4 leukemia it was -17.6% (active).
For the compound `Cn1c(=O)cc2c3c(c(NCCCO)ccc31)C(=O)c1ccccc1-2`, the growth in the assay on HCT-15 colon is 39.5%; in the assay with HT29 colon it was 23.1%; with SNB-75 CNS, 39.3%; in the assay with SNB-19 CNS, 47.3%; in the assay on U251 CNS, 37.5%; with PC-3 prostate, 45.2%. Further, the growth was 40.2% in the assay on SK-MEL-5 melanoma; 40.4% in the assay with UACC-62 melanoma; 26.6% in the assay on LOX IMVI melanoma; 71.4% in the assay on SK-MEL-28 melanoma; 73.9% in the assay on SK-MEL-2 melanoma; 73.2% with EKVX NSCLC. Also, the growth in the assay with SN12C renal was 46.8%; in the assay on UO-31 renal, 13.1%; in the assay on TK-10 renal, 29.1%; in the assay with ACHN renal, 25.3%; in the assay with CAKI-1 renal it was 44.7%; in the assay with A498 renal, 64.2%. Also, the growth in the assay on CCRF-CEM leukemia is 48.3%; in the assay on MOLT-4 leukemia it was 19.2%.
